Results filed as inconclusive are left out. Active and inactive are the calls of the source. Unless noted, calls follow the shape of the dose curve; as a rule, active = well fitted curve in the direction sought with a large enough effect; inconclusive = small, poorly fitted or top-dose-only effect, or another doubt; inactive = no such curve, though single readings can be large; an effect the other way counts as inactive or inconclusive.
Assays:
[1] = Cell Viability - BJ (AID 421; calls by dose curve;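 also: potency is read from the fitted curve at half-maximal effect; cells exposed to compound for 40 hours at 37 °C before readout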); conditions: BJ fibroblast viability, qHTS
In short: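 Normal human BJ foreskin fibroblasts, 1500/well in complete medium, treated 40 hr at 37 °C. Cellular ATP by CellTiter-Glo luminescence; normalized to DMSO and 100 uM tamoxifen, AC50 from Hill fit.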

[2] = Cell Viability - Jurkat (AID 426;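 active = dose-dependent loss of cell ATP signal giving a full or clear fitted curve, ranked by lower potency value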; also: potency is read from the fitted curve at half-maximal effect); conditions: qHTS
In short: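 Cells of the human T-cell leukemia line Jurkat (E6-1) are seeded at 5000 per well, treated with compound across a concentration range for 40 hours at 37 °C, then lysed with CellTiter-Glo; luminescence reports ATP.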

[3] = Cell Viability - Hek293 (AID 427;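 active = compounds whose dose-response curve shows a full or clear partial loss of cell viability, called from curve shape rather than a numeric limit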;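 also: potency is read from the fitted curve at half-maximal effect; cells exposed to compound for 40 hours at 37 °C before reading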); conditions: qHTS
In short: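 HEK293 cells in complete medium were exposed to compound for 40 hr at 37 °C, then cellular ATP was read by CellTiter-Glo luminescence. Data were normalized to DMSO (basal) and 100 uM tamoxifen (100% inhibition), and AC50 came from Hill fits.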

[4] = Cell Viability - HepG2 (AID 433; calls by dose curve;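 also: potency is read from the fitted curve at half-maximal effect; potency for ATP loss meaning cytotoxicity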); conditions: qHTS
In short: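 HepG2 hepatocellular carcinoma cells (1500/well) were treated with compounds for 40 h at 37 °C in complete medium; intracellular ATP was read by CellTiter-Glo luminescence. Data were normalized to DMSO and 100 uM tamoxifen, and AC50 came from Hill fits.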

[5] = Cell Viability - MRC5 (AID 434; calls by dose curve;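 also: potency is read from the fitted curve at half-maximal effect; potency reflects cytotoxicity seen as loss of intracellular ATP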); conditions: MRC5 lung fibroblast viability, qHTS
In short: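 AC50 values come from Hill-equation fits of intracellular ATP loss, measured by CellTiter-Glo luminescence. Normal lung fibroblasts (MRC5) had 40 hr compound treatment at 37 C, normalized between DMSO and 100 uM tamoxifen.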

[6] = Cell Viability - SK-N-SH (AID 435; calls by dose curve;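 also: potency is read from the fitted curve at half-maximal effect; compound exposure lasted 40 h at 37 °C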); conditions: SK-N-SH neuroblastoma cell viability qHTS
In short: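 SK-N-SH human neuroblastoma cells (1500/well) were exposed to compounds in complete medium for 40 h at 37 °C, and intracellular ATP was then measured by CellTiter-Glo luminescence. AC50 was taken from Hill fits, normalized to DMSO and 100 uM tamoxifen.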

[7] = target: Mitogen-activated protein kinase 10 (Mus musculus) (UniProt Q61831); experiment: JNK3 AlphaScreen Assay (AID 530; active = well fitted curve in either direction with a large enough effect, not every such curve was filed as active;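 also: kinase came from lysate of stimulated human HepG2 cells; signal reports phosphorylation of biotinylated GST-cJun 1-79 at Ser73 with 10 µM ATP; % is scaled to controls: 0 for no effect and ±100 for the full control effect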); conditions: JNK3 lysate, c-Jun phosphorylation; series mostly up to 57.1 µM
In short: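 qHTS titrations with 15 min compound pre-incubation before adding ATP (10 uM final). Read-out: AlphaScreen of Ser73-phosphorylated biotin-GST-cJun using HepG2 lysate JNK3 activated by IL-1β and TNFα.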

[8] = Cell Viability - N2a (AID 540); conditions: N2a mouse neuroblastoma cell viability; activity change, negative = cytotoxicity: at 92.2 µM (top of the series);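 also: plate controls were DMSO alone for no effect and tamoxifen control for full effect; nearly all actives have a fitted effect of over 45% in size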
In short: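 Cytotoxicity was scored as loss of cellular ATP in N2a cells, a mouse neuroblastoma line. Compounds are applied in a qHTS concentration series for 40 hr at 37 °C.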

[9] = Cell Viability - NIH 3T3 (AID 541); conditions: NIH 3T3 cell viability, qHTS; activity change, negative = cytotoxicity: at 92.2 µM (top of the series);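 also: plate controls were DMSO alone for no effect and tamoxifen positive control for full effect; nearly all actives have a fitted effect of over 25% in size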
In short: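 Cells seeded at 1000/well, rested 5 hr at 37 °C, then dosed and incubated 40 hr at 37 °C. CellTiter-Glo added, 20 min room temperature, luminescence read. AC50 by Hill fit.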

[10] = Cell Viability - H-4-II-E (AID 543); conditions: H-4-II-E rat hepatoma viability; series mostly up to 92.2 µM; also: % is scaled to controls: 0 for no effect and ±100 for the full control effect; nearly all actives have a fitted effect of over 35% in size
In short: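 Cells seeded at 1500 per well and rested 5 hr; compounds added; 40 hr incubation at 37 °C; CellTiter-Glo added, 20 min at room temperature; luminescence read. Hill-equation fits gave AC50.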

[11] = Cell Viability - SH-SY5Y (AID 544); conditions: SH-SY5Y neuroblastoma cell viability; viability change, negative = cytotoxic: at 92.2 µM (top of the series); also: nearly all actives have a fitted effect of over 55% in size
In short: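 Cells were plated at 1500 per well and allowed 5 hr at 37 °C. Compounds were added across a concentration range and incubated 40 hr at 37 °C. CellTiter-Glo was added for 20 min at room temperature before luminescence reading.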

[12] = Cell Viability - Mesenchymal (AID 546); conditions: mesenchymal cells viability, qHTS; series mostly up to 91.7 µM;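 also: cells exposed to compound for 40 hours before reading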
In short: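 CellTiter-Glo luminescence (intracellular ATP, 20 min room temperature) after 40 hr compound exposure at 37 °C of 1000 glomerulus-derived human kidney mesenchymal cells/well; AC50 values obtained by fitting qHTS concentration-response data to the Hill equation.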

[13] = Cellular Toxicity (caspase-3) HepG2 (AID 654); conditions: HepG2 caspase-3 activation, luminescence; series mostly up to 92.2 µM;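 also: cells exposed to compound for 16 hours before reading; 0% = DMSO alone and 100% = caspase signal from 100 µM tamoxifen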
In short: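 Caspase 3/7 activation in HepG2 is measured as rising luminescence after a 16 hr treatment at 37 °C. Values are scaled between DMSO basal and 100 uM tamoxifen, and AC50 is fitted with the Hill equation.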

[14] = Cellular Toxicity (caspase-3) Jurkat (AID 655); conditions: Jurkat caspase-3 activation, luminescence; caspase-3 activation: at 92.2 µM (top of the series), DMSO = 0%, tamoxifen = 100%;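 also: cells exposed to compound for 16 h at 37 °C before reading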
In short: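 Jurkat cells (5000/well) in complete medium were treated with compounds for 16 hr at 37 °C, then Caspase-Glo 3/7 luminescence was read after 20 min at room temperature. Data normalized to DMSO (basal) and 100 uM tamoxifen (100%); AC50 from Hill fit.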

[15] = Cellular Toxicity (caspase-3) HUV-EC-C (AID 656); conditions: HUV-EC-C cells, caspase-3 activation (apoptosis), vehicle = 0, 100 µM tamoxifen = 100%; series mostly up to 92.2 µM
In short: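 HUV-EC-C endothelial cells, 1000/well, were pre-incubated 5 hr at 37°C, then exposed to compounds for 16 hr at 37°C. Caspase-Glo 3/7 luminescence was read after 20 min at room temperature. AC50 came from Hill fits, normalized to DMSO and 100 uM tamoxifen.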

[16] = Cellular Toxicity (caspase-3) SHSY5Y (AID 657); conditions: SH-SY5Y caspase-3 activation, DMSO zero, 10 µM staurosporine = 100%; series mostly up to 91.7 µM
In short: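 SH-SY5Y human neuroblastoma cells (1500/well) were treated with compounds for 16 h at 37 °C, then Caspase-Glo 3/7 luminescence was read after 1 h at room temperature. Data normalized to DMSO and 10 uM staurosporine; AC50 from Hill fits.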

[17] = Cellular Toxicity (caspase-3) BJ (AID 658); conditions: BJ fibroblasts, luminescence, normalized: DMSO 0%, staurosporine 100%; series mostly up to 91.7 µM
In short: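 Caspase-Glo 3/7 luminescence, read 1 hr after reagent at room temperature, in normal BJ fibroblasts exposed 16 hours at 37 °C. AC50 values from Hill-equation concentration-response, scaled between DMSO basal and 10 uM staurosporine as 100%.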

[18] = Cellular Toxicity (caspase-3) MRC-5 (AID 659); conditions: MRC-5 cells, luminescence, normalized: DMSO 0%, 10 µM staurosporine 100%; series mostly up to 91.7 µM
In short: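 Luminescent Caspase-Glo 3/7 read-out (1 h, room temperature) after a 16 h, 37 °C compound exposure of MRC-5 lung fibroblasts at 1500 cells/well. Concentration-response AC50 from Hill equation; 0% DMSO, 100% 10 uM staurosporine.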

[19] = Cell Viability - HUV-EC-C (AID 542); conditions: HUV-EC-C endothelial cell viability, qHTS; series mostly up to 92.2 µM; also: % is scaled to controls: 0 for no effect and ±100 for the full control effect; nearly all actives have a fitted effect of over 35% in size
In short: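 Cells were seeded at 1000 per well and incubated 5 hr at 37 °C before compound addition. After 40 hr at 37 °C, CellTiter-Glo reagent was added for 20 min and luminescence read. AC50 values came from Hill-equation modelling.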

[20] = Cell Viability - Renal Proximal Tubule (AID 545); conditions: renal proximal tubule cells viability, primary cells of rat origin; series mostly up to 91.7 µM; also: nearly all actives have a fitted effect of over 40% in size
In short: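 Primary rat renal proximal tubule cells (1000/well) were treated with compounds for 40 hr at 37 °C in complete medium. Intracellular ATP was measured by CellTiter-Glo luminescence, and AC50 values came from Hill-equation fits of concentration-response data.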

C=Cc1ccc(C=C)cc1
inactive: Potency [1] > 92 µM | Potency [2] > 92 µM | Potency [3] > 92 µM | Potency [4] > 92 µM | Potency [5] > 92 µM | Potency [6] > 92 µM | outcome [7] | activity change, negative = cytotoxicity [8] -7.69% | Potency [9] | Potency [10] | Potency [11] | Potency [12] | Potency [13] | caspase-3 activation [14] -0.456% | outcome [15] | outcome [16] | outcome [17] | outcome [18]

CC(N)CN (stereo not drawn)
inactive: Potency [1] > 92 µM | Potency [2] > 92 µM | Potency [3] > 92 µM | Potency [4] > 92 µM | Potency [5] > 92 µM | outcome [7] | activity change, negative = cytotoxicity [8] 3.26% | Potency [9] | Potency [19] | Potency [10] | Potency [11] | Potency [20] | Potency [12] | Potency [13] | caspase-3 activation [14] 2.43% | outcome [15] | outcome [16] | outcome [17] | outcome [18]

Nc1ccc(F)cc1F
inactive: Potency [1] > 92 µM | Potency [2] > 92 µM | Potency [3] > 92 µM | Potency [4] > 92 µM | Potency [5] > 92 µM | Potency [6] > 92 µM | outcome [7] | Potency [9] | Potency [19] | Potency [10] | Potency [11] | Potency [20] | Potency [12] | Potency [13] | caspase-3 activation [14] 1.31% | outcome [15] | outcome [16] | outcome [17] | outcome [18]

C=CCCCC
inactive: Potency [1] > 92 µM | Potency [2] > 92 µM | Potency [3] > 92 µM | Potency [4] > 92 µM | Potency [5] > 92 µM | Potency [6] > 92 µM | outcome [7] | Potency [9] | Potency [19] | Potency [10] | Potency [11] | Potency [20] | Potency [12] | Potency [13] | caspase-3 activation [14] 0.169% | outcome [15] | outcome [16] | outcome [17] | outcome [18]

CCC=O
inactive: Potency [1] > 92 µM | Potency [2] > 92 µM | Potency [3] > 92 µM | Potency [4] > 92 µM | Potency [5] > 92 µM | outcome [7] | activity change, negative = cytotoxicity [8] 1.92% | Potency [9] | Potency [19] | Potency [10] | Potency [11] | Potency [20] | Potency [12] | Potency [13] | caspase-3 activation [14] 3.47% | outcome [15] | outcome [16] | outcome [17] | outcome [18]

NC(=O)c1cccc([N+](=O)[O-])c1
inactive: Potency [1] > 92 µM | Potency [2] > 92 µM | Potency [3] > 92 µM | Potency [4] > 92 µM | Potency [5] > 92 µM | Potency [6] > 92 µM | outcome [7] | Potency [9] | Potency [19] | Potency [10] | Potency [11] | Potency [20] | Potency [12] | Potency [13] | caspase-3 activation [14] -0.315% | outcome [15] | outcome [16] | outcome [17] | outcome [18]

O=C(O)/C=C/C(=O)O
inactive: Potency [1] > 92 µM | Potency [2] > 92 µM | Potency [3] > 92 µM | Potency [4] > 92 µM | Potency [5] > 92 µM | outcome [7] | activity change, negative = cytotoxicity [8] 4.39% | Potency [9] | Potency [19] | Potency [10] | Potency [11] | Potency [20] | Potency [12] | Potency [13] | caspase-3 activation [14] 1.23% | outcome [15] | outcome [16] | outcome [17] | outcome [18]

O=C(Cl)c1cccc([N+](=O)[O-])c1
inactive: Potency [1] > 92 µM | Potency [2] > 92 µM | Potency [3] > 92 µM | Potency [4] > 92 µM | Potency [5] > 92 µM | Potency [6] > 92 µM | outcome [7] | Potency [9] | Potency [19] | Potency [10] | Potency [11] | Potency [20] | Potency [12] | Potency [13] | caspase-3 activation [14] 2.23% | outcome [15] | outcome [17] | outcome [18]

CC(=O)c1cccc([N+](=O)[O-])c1
inactive: Potency [1] > 92 µM | Potency [2] > 92 µM | Potency [3] > 92 µM | Potency [4] > 92 µM | Potency [5] > 92 µM | Potency [6] > 92 µM | outcome [7] | Potency [9] | Potency [19] | Potency [10] | Potency [11] | Potency [20] | Potency [12] | Potency [13] | caspase-3 activation [14] -0.656% | outcome [15] | outcome [16] | outcome [17] | outcome [18]

Clc1ccccn1
inactive: Potency [1] > 92 µM | Potency [2] > 92 µM | Potency [3] > 92 µM | Potency [4] > 92 µM | Potency [5] > 92 µM | Potency [6] > 92 µM | outcome [7] | activity change, negative = cytotoxicity [8] -19.1% | Potency [9] | Potency [10] | Potency [11] | Potency [12] | Potency [13] | caspase-3 activation [14] -1.1% | outcome [15] | outcome [16] | outcome [17] | outcome [18]

CCCCOCCOCCSC#N
inactive: Potency [1] > 92 µM | Potency [2] > 92 µM | Potency [3] > 92 µM | Potency [4] > 92 µM | Potency [5] > 92 µM | Potency [6] > 92 µM | outcome [7] | Potency [9] | Potency [10] | Potency [11] | Potency [12] | Potency [13] | caspase-3 activation [14] 1.11% | outcome [15] | outcome [16] | outcome [17] | outcome [18]

CCCCC(CC)CNCC(CC)CCCC (stereo not drawn)
inactive: Potency [1] > 92 µM | Potency [2] > 92 µM | Potency [3] > 92 µM | Potency [4] > 92 µM | Potency [5] > 92 µM | Potency [6] > 92 µM | outcome [7] | Potency [9] | Potency [19] | Potency [10] | Potency [11] | Potency [20] | Potency [12] | Potency [13] | caspase-3 activation [14] 1.24% | outcome [15] | outcome [16] | outcome [17] | outcome [18]
